{
  "source": "PubChem BioAssay AID624297",
  "about": "(National Center for Advancing Translational Sciences (NCATS), 2012)",
  "note": "In all, about 340,000 compounds went through this assay and about 6,200 (1.8%) were called active. Not shown: some 10% with an inconclusive outcome. The call rests on the fitted dose curve; in most records, active means well fitted activation curve with a large enough effect; inconclusive means small, poorly fitted or top-dose-only effect; inactive means no such curve, though single readings can be large or run the other way. Shown is part of a subset that was picked to be rich in actives. Where a call stands in place of a potency, no number is given. Potency means the concentration at half of the fitted maximal effect.",
  "data": [
    {"test": "A quantitative high throughput screen for small molecules that induce DNA re-replication in SW480 colon adenocarcinoma cells; further: nearly all actives have a fitted effect of over 55% in size.", "details": "Hoechst DNA content imaging, 48 h; series mostly up to 46.1 µM", "description": "H Molecular Libraries Probe Production Network [MLPCN] NIH Chemical Genomics Center [NCGC] MLPCN Grant: Fast Track K99 CA136555 Assay Provider: Melvin DePamphilis, NICHD, NIH Assay Overview Eukaryotic cells normally restrict genome duplication to once per cell division. When this process is aberrant, DNA re-replication occurs when cells reinitiate DNA replication before the first round of replication is complete. DNA re-replication induces the DNA damage response, arrests cell proliferation, and triggers apoptosis. The cell cycle components cyclin A, Cdt-1, Cdc6 and geminin are critical regulators of this process and their misregulation results in DNA re-replication in normal and cancer cells. To identify compounds that induce re-replication in normal cells, an image-based assay was used to measure DNA content of nuclei, as detected by the fluorescent DNA binding dye, Hoechst. Cell nuclei were imaged by a fluorescence scanning plate imager and compounds that induce DNA re-replication were identified by the increase of nuclei with elevated fluorescence intensity\nFor screening, 250 cells in 5 uL/well were dispensed into black clear 1536-well plates (Aurora) using a solenoid-based dispenser. Following transfer of 23 nL compound or DMSO vehicle by a pin tool, the plates were incubated 48 hr at 37 C and 5% CO2. After addition of 1 uL/well Hoescht stain, the plates were incubated 40 min at 37 C, 5% CO2 and total intensity of fluorescent objects (nuclei) were enumerated by an Acumen Explorer Ex3 (TTP LabTech) fluorescence scanning plate imager (405 nm excitation, 500-530 nm emission). Keywords: NIH Roadmap, MLPCN, MLI, MLSMR, qHTS, NCGC, DNA replication, cancer", "values": [
      {"smiles": "CC[C@H]1CN2CCc3cc(OC)c(OC)cc3[C@@H]2C[C@@H]1C[C@H]1NCCc2cc(OC)c(OC)cc21", "Potency": "0.291 µM (active)"},
      {"smiles": "Fc1ccc(N2CCN(Cc3ccc4c(c3)OCO4)CC2)cc1", "Potency": "inactive"},
      {"smiles": "CC1CCCN1CCC(C(N)=O)(c1ccccc1)c1ccccc1", "note": "(stereo not given)", "Potency": "inactive"},
      {"smiles": "O=C(N/N=C/c1ccc([N+](=O)[O-])o1)c1cc([N+](=O)[O-])cc([N+](=O)[O-])c1O", "Potency": "inactive"},
      {"smiles": "CC1CC=CCC12C(=O)NC(=S)NC2=O", "note": "(stereo not given)", "Potency": "inactive"},
      {"smiles": "CC[N+]1(CCOC(=O)C(O)(c2ccccc2)c2ccccc2)CCCCC1", "Potency": "inactive"},
      {"smiles": "c1ccc2sc(SNC3CCCCC3)nc2c1", "Potency": "inactive"},
      {"smiles": "COc1ccc2c(c1)NP(=S)(c1ccccc1)N2", "note": "(stereo not given)", "Potency": "inactive"},
      {"smiles": "CCC(=O)OC(Cc1ccccc1)(c1ccccc1)C(C)CN(C)C", "note": "(stereo not given)", "Potency": "inactive"},
      {"smiles": "Cc1cc2ccccn2c1C(C[N+](=O)[O-])c1c(F)cccc1Cl", "note": "(stereo not given)", "Potency": "7.31 µM (active)"},
      {"smiles": "COc1ccc2c3c1O[C@H]1C[C@@H](O)C=C[C@@]31CCN(C)C2", "Potency": "inactive"},
      {"smiles": "CC1CNCCN1c1ccc(Cl)cc1", "note": "(stereo not given)", "Potency": "inactive"},
      {"smiles": "O=c1c2ccccc2nc(/C=C/c2ccco2)n1-c1ccccc1O", "Potency": "20.6 µM (active)"},
      {"smiles": "CN1CCCC(=C(c2cccs2)c2cccs2)C1", "Potency": "inactive"},
      {"smiles": "CC1=CC(=Cc2sc3ccccc3[n+]2C)C=C(C)O1", "Potency": "5.8 µM (active)"},
      {"smiles": "CC(C)(C)CC(=O)Nc1nnc(SCC(=O)NCc2cccs2)s1", "Potency": "inactive"},
      {"smiles": "CC(CC(C#N)(c1ccccc1)c1ccccc1)N1CCCCC1", "note": "(stereo not given)", "Potency": "inactive"},
      {"smiles": "C=C(C)C1(CCCC)C(=O)NC(=S)NC1=O", "Potency": "inactive"},
      {"smiles": "COc1ccc(C2CC(c3cccs3)=NN2c2nc(C)c(C(C)=O)s2)cc1OC", "note": "(stereo not given)", "Potency": "14.6 µM (active)"},
      {"smiles": "CCOP(=O)(OCC)C(Nc1cccc(C)c1)c1ccc(F)cc1", "note": "(stereo not given)", "Potency": "inactive"},
      {"smiles": "CCN1C(=O)NC(=O)C2(CCCC2)C1=O", "Potency": "inactive"},
      {"smiles": "CCC1(c2ccccc2)C(=O)NC(=O)N(C)C1=O", "note": "(stereo not given)", "Potency": "inactive"},
      {"smiles": "CCC(C)n1c(O)c(/C=N/Nc2nc3c(c(=O)n(C)c(=O)n3C)n2C)c(=O)[nH]c1=S", "note": "(stereo not given)", "Potency": "23.1 µM (active)"},
      {"smiles": "CCNC[C@H](O)c1cccc(O)c1", "Potency": "inactive"},
      {"smiles": "CC(=O)OC1C2(CC3N4C(=O)C5(CO)SSC4(CC31O)C(=O)N5C)OC(C)C(C)(C)C2=O", "note": "(stereo not given)", "Potency": "0.461 µM (active)"},
      {"smiles": "Cc1cc(=O)oc2c(C)c(OCC(=O)N3CCN(Cc4ccc5c(c4)OCO5)CC3)ccc12", "Potency": "inactive"},
      {"smiles": "C[C@]12CCCCC1=CC(=O)C1C2CC[C@@]2(C)C1C[C@@H](F)[C@@H]2O", "note": "(stereo not given in full)", "Potency": "inactive"},
      {"smiles": "Cc1cccc([C@H](C)c2cnc[nH]2)c1C", "Potency": "inactive"},
      {"smiles": "C[C@]12CCC3C(CC[C@H]4[C@H](O)[C@H](O)CC[C@]34C)C1CCC2=O", "note": "(stereo not given in full)", "Potency": "inactive"},
      {"smiles": "O=c1c2ccccc2nc(-c2ccccc2)n1-c1ccccn1", "Potency": "inactive"},
      {"smiles": "Nc1ccc(Cc2ccc(N)c(Cl)c2)cc1Cl", "Potency": "inactive"},
      {"smiles": "O=C(Cc1ccccc1[N+](=O)[O-])N1CCN(Cc2ccc3c(c2)OCO3)CC1", "Potency": "16.4 µM (active)"},
      {"smiles": "CNC(C)[C@@H](O)c1ccccc1", "note": "(stereo not given in full)", "Potency": "inactive"},
      {"smiles": "O=c1c2ccccc2nc(-c2ccco2)n1-c1ccc(Br)cn1", "Potency": "inactive"},
      {"smiles": "O=C1NC(=O)C(CCOc2ccccc2)(CCc2ccccc2)C(=O)N1", "Potency": "inactive"},
      {"smiles": "O=C(CSc1ccccc1)Nc1ccc(C(=O)Nc2cccc(O)c2)cc1", "Potency": "inactive"},
      {"smiles": "COc1cc(-n2c(=S)[nH]c3ccc(C)cc3c2=O)c(Cl)cc1Cl", "Potency": "18.4 µM (active)"},
      {"smiles": "C=CCN1CCC23c4c5ccc(O)c4O[C@H]2C(=O)CC[C@@]3(O)C1C5", "note": "(stereo not given in full)", "Potency": "inactive"},
      {"smiles": "CC1([N+](=O)[O-])COP(=O)(Nc2ccc(F)cc2)OC1", "note": "(stereo not given)", "Potency": "inactive"},
      {"smiles": "CCC1(CC(C)c2ccccc2)C(=O)NC(=O)NC1=O", "note": "(stereo not given)", "Potency": "inactive"},
      {"smiles": "CCOC(=O)CC(SP1(=S)OCC2(CCCCO2)C(C2CCCCO2)O1)C(=O)OCC", "note": "(stereo not given)", "Potency": "inactive"},
      {"smiles": "CCOC(=O)C1(c2ccccc2)CCN(CC(O)c2ccc(NC(C)=O)cc2)CC1", "note": "(stereo not given)", "Potency": "inactive"},
      {"smiles": "Cc1cc(C)c2c(c1)NP(=S)(c1ccccc1)N2", "note": "(stereo not given)", "Potency": "inactive"},
      {"smiles": "Cc1cc(-c2ccc(N)c(C)c2)ccc1N", "Potency": "inactive"},
      {"smiles": "CCC1(C)CC(CCNCc2ccc(N(C)C)cc2)(c2ccc(F)cc2)CCO1", "note": "(stereo not given)", "Potency": "18.4 µM (active)"},
      {"smiles": "CC=C(C)C(=O)OC1CCN2CC=C(COC(=O)C(O)(C(C)OC)C(C)(C)O)C12", "note": "(stereo not given)", "Potency": "inactive"},
      {"smiles": "O=C(NCc1cccs1)c1ccc(Br)o1", "Potency": "inactive"},
      {"smiles": "O=C1NC(=O)C(Cc2ccccc2)C(=O)N1", "Potency": "inactive"},
      {"smiles": "CCOc1ccc(S(=O)(=O)NCc2ccc3c(c2)OCO3)cc1C", "Potency": "inactive"},
      {"smiles": "Cc1ncsc1CCCl", "Potency": "inactive"}
    ]}
  ]
}
